The entries come from a sample that favours hits as a whole.
Dicer processing: blocks human Dicer maturation of pre-miR-21; 47,000 tested, 6% active; Q9UPY3; z-score at 25 µM; cat-ELCCA pre-miR-21 Dicer processing, chemiluminescence; stronger effect = higher value; in the data active = z-score above about 3, passing the limit was not always enough;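 also: plate controls were vehicle for no effect and no enzyme for full effect; higher signal means more uncleaved substrate so more Dicer inhibition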
The depositor's hits bear a star.

SMILES	Dicer processing
Cc1cc(C)n2c(SC3CCCCC3NS(=O)(=O)c3ccccc3)nnc2n1 (centres undefined)	0
Cc1ccc(C)c(CSc2nc(C3CCCCC3)c(C#N)c(=O)[nH]2)c1	4.3*
COC(=O)c1ccc(Oc2nc(NC(C)(C)C)nc(N(C)C)n2)cc1	1.2
CCOC(=O)C1=NN(c2ccccc2)C2(C(=O)c3ccccc3C2=O)C1c1ccc(Cl)cc1 (centres undefined)	-0.68
C/C(=N\N=C1/NC(=O)C(CC(=O)O)S1)c1ccc(CC(C)C)cc1 (centres undefined)	-0.14
Cc1ccc(C(=O)O)cc1-n1cccc1	-0.63
COCCCNC(=S)Nc1cccc(Cl)c1C	-1.7
CCOC(=O)c1sc(N2C(=O)c3oc4ccc(C)cc4c(=O)c3C2c2cccc(O)c2)nc1C (centres undefined)	0.48
COC(=O)c1ccc(Oc2nc(C)cc(N)n2)cc1	0.86
CCOC(=O)/C(C#N)=C/c1cn(-c2ccccc2)nc1-c1ccc(C)cc1	2.5
COc1ccc(C(=O)CSc2nc(O)cc(=O)[nH]2)cc1	-2.6
CCOC(=O)c1cnc2ccc(Cl)cc2c1Nc1ccc(N(C)C)cc1	3.8*
CCOc1cc(C2Nc3ccccc3-c3cc(C)nn32)ccc1O (centres undefined)	0.18
COc1ccc(-c2noc(COc3ccc(C)cc3C)n2)cc1	0.79
CC(C)(C)NC(=O)c1cc2n(n1)C(C(F)(F)F)CC(c1ccco1)N2 (centres undefined)	-0.06
C(=N\Nc1ncnc2sc(-c3ccccc3)cc12)/c1cccs1	1.1
CCOC(=O)/C(C#N)=C/c1cccc2ccccc12	-0.37
CC(CC(=O)O)CC(=O)NCc1ccc(Cl)cc1 (centres undefined)	3.3*
Cc1[nH]c(=S)[nH]c(=O)c1CCC(C)C	1.2
Nc1ccc(-c2nc3cc(Cl)ccc3o2)cc1	3.2*
CCOC(=O)c1cccc(C(=O)O)n1	0.56
Cc1c(-c2ccccc2)nnn1-c1cccc(Cl)c1C#N	0.79
Cc1n[nH]c(C)c1CCCCOc1ccc(Cl)cc1	-0.25
c1csc(-c2nc3c4c5c(sc4ncn3n2)CCCCC5)c1	2.5
O=C(CNCc1ccccc1)Nc1ccc(I)cc1	-0.1
SMILES	Dicer processing
Cc1ccc(Cc2cc(-c3ccc(C)cc3)n[nH]c2=O)cc1	-0.37
Cc1ccc2ccc(C(Nc3ccccn3)c3ccccc3)c(O)c2n1 (centres undefined)	5.9*
COc1ccc(C2CC(=O)C3=C(C2)NC(C)=C(C(=O)OCC(C)C)C3c2ccc(F)cc2)cc1 (centres undefined)	5.2
CN(C)/C=N/c1nnc(Sc2ncccc2[N+](=O)[O-])s1	0.07
Cn1c(=O)c2c(nc3n2CCN(CCc2ccccc2)C3)n(C)c1=O	0.23
Cc1cccc(OCC(O)Cn2c[n+](C)c3cc(C)c(C)cc32)c1 (centres undefined)	2
O=S(=O)(Nc1ccc(C(F)(F)F)cc1Cl)c1cc(Br)c(Cl)s1	0.4
CCOC(=O)CC1Sc2ccccc2N=C1SCC(=O)Nc1ccc(Cl)cc1 (centres undefined)	-1.5
CN(Cc1ccccc1)c1nc2c([nH]1)c(=O)n(C)c(=O)n2C	0.05
C=CCN(c1nc(C)c(Br)c(OC)n1)S(=O)(=O)c1ccc(C)cc1	3.6*
O=C(CSCC(=O)c1ccc(Br)cc1)c1ccc(Br)cc1	-2.9
O=C1CSC(c2cccnc2)N1CCc1ccc(Cl)cc1 (centres undefined)	6.5
CC(C)c1ccc2nc(-c3ccc(N)cc3)[nH]c2c1	19*
Cc1c(-c2nc(-c3cc(C(F)(F)F)cc(C(F)(F)F)c3)no2)oc2ccccc12	-0.31
CN(CCO)c1cc(C(F)(F)F)nc2ccccc12	-2.6
CC(C)Nc1ncnc2sc3c(c12)CCCC3	-0.71
CC(C)NC(=O)Nc1n[nH]c(Nc2ccc(Cl)cc2)n1	12*
Cc1cc2n(n1)C(c1cc(Br)ccc1O)Nc1c(C)cccc1-2 (centres undefined)	8.7
Clc1ccc(C2=Nn3c(CSc4ccccc4)nnc3SC2)cc1	-0.33
COC(=O)C(O)(NC(=O)c1cccc(C)c1)C(F)(F)F (centres undefined)	-0.59
Cn1c(=O)[nH]c(=O)c2c1nc(NCCCO)n2CCO	-0.15
CCN(CC)CCNc1ncnc2c1sc1nc3c(cc12)COC(C)(C)C3	0.98
c1ccc2nc(N3CCOCC3)c(N3CCOCC3)nc2c1	-0.17
NS(=O)(=O)c1ccc(NC(=O)CCC(=O)O)cc1	3.4*
CCOC(=O)c1ccc(-n2nc(C)c(C(=O)OCC)c2C)cc1	-2.5
SMILES	Dicer processing
Cc1cc(=O)[nH]c(SCC(=O)C(C)(C)C)n1	0.9
CCCCCCNC(=O)NCCCC(=O)O	-0.94
Cc1ccc(-c2nnc3c4ccccc4c(C)nn23)cc1S(=O)(=O)N1CCC(C)CC1	5.5*
Cc1nn(C)cc1/C=N/Nc1ncnc2c1cnn2C	0.27
CSc1nc2cc(-c3ccc(Cl)cc3)nn2c(N)c1S(=O)(=O)c1ccc(Cl)cc1	-0.95
O=C1c2ccccc2C(=O)C1C(c1ccccc1)C1C(=O)c2ccccc2C1=O	-2.6
CN(C)/C=C(\C(=O)c1cc(F)cc(F)c1)c1nnnn1-c1ccccc1	-3.2
COc1cc(C(=O)c2cc(Cl)ccc2N)ccc1O	3.8*
O=C1COc2ccccc2N1Cc1ccccc1	-0.45
O=C1CCC(=O)N1c1nc2n(n1)C(c1ccccc1)C=C(c1ccccc1)N2 (centres undefined)	2.5
COCCCNC1=C(C#N)C(=O)NC(c2cccs2)S1 (centres undefined)	3.1*
CCOC(=O)N1CCN(CC(O)COc2cc(C)ccc2C(C)C)CC1 (centres undefined)	3.5*
Brc1ccc(OCc2nc(-c3cccs3)no2)cc1	2.7
Cc1cc(C)c2oc(-c3ccc(C)c(N)c3)nc2c1	3.2*
CC(C)(C)c1ccc(NC(=O)Oc2ccccc2N2CCOCC2)cc1	-0.14
Nc1[nH]c(=S)[nH]c(=O)c1C(c1ccc(Cl)cc1Cl)c1c(N)[nH]c(=S)[nH]c1=O	3.4*
CCOC(=O)CN1C(=O)C(O)(CC(=O)c2cccc(Br)c2)c2ccccc21 (centres undefined)	67
CC1=C(C#N)C(c2ccccc2OC(C)C)C2=C(CC(c3ccc(Cl)cc3)CC2=O)N1 (centres undefined)	-0.31
Cc1cc(Nc2ccc(C)c(Br)c2)n2ncnc2n1	-0.51
CCOC(=O)c1c(O)c(O)c(C(=O)OCC)n1-c1ccc(OC)cc1	0.01
CC1CC(=O)N(c2ccc(F)cc2F)C(=O)C1	0.35
Cc1cccc2nc(CSc3nncn3-c3ccccc3)cn12	-0.94
COc1ccc(-c2cnc(NCc3ccc(Cl)cc3)n2C)cc1	-0.45
CC(C)C(=O)N(c1cc2sc(=O)oc2c2ccccc12)S(=O)(=O)c1cccs1	-5.3
Cc1ccc2[nH]c(=O)cc(C(=O)OCC(=O)c3ccc(Br)cc3)c2c1	-0.05
SMILES	Dicer processing
COc1ccc(Br)cc1C1C(C#N)=C(N)Oc2cc(O)ccc21 (centres undefined)	0.58
Cc1nc2c(cnn2-c2ccccc2)c(=O)o1	-1.4
CCC1SC2=NC(C)=C(C(=O)OC)C(c3ccc(OC)cc3)N2C1=O (centres undefined)	-0.81
c1ccc(Nc2nc3c(s2)Cc2ccccc2-3)cc1	-1.4
CCO/C=N\C1=C(C#N)C(c2ccc(Cl)cc2)c2ccc3ccccc3c2O1 (centres undefined)	3.9*
CCOc1ccc2[nH]c(C3C(=O)c4ccccc4C3=O)cc(=O)c2c1	-0.57
CCN(CC)CCNc1nc2c(c(=O)n(C)c(=O)n2C)n1Cc1ccc(Cl)c(Cl)c1	-0.88
CCOc1ccc(C2c3c(oc4ccccc4c3=O)C(=O)N2c2ccccn2)cc1 (centres undefined)	2.1
CC1=NN(c2ccccc2)C(=O)/C1=C1/SC(C(=O)c2ccccc2)=NN1c1ccccc1	159
O=C(CSc1ncnc2sc3c(c12)CCCC3)NNS(=O)(=O)c1cc(C(F)(F)F)cc(C(F)(F)F)c1	-0.72
